# Measurements taken from PubChem BioAssay (NCI).
# The panel holds about 79,000 compounds, 15% with a hit somewhere; the sample as a whole holds those more often. Values without a mark were called inactive. Active and inactive are the calls of the source. No stated cut-off is given here; in the data, active means growth inhibition above about 70%; inactive means the rest.
# What was measured:
# [1] = NCI Yeast Anticancer Drug Screen. Data for the rad50 strain (AID 155);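 further: 0% = growth of vehicle-only cultures of the same strain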; details: S. cerevisiae rad50 strain growth inhibition, hits give high values
# Method in brief: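 Vehicle-treated cultures provide the reference for the growth inhibition reported for compound-exposed, repair-deficient yeast.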
# [2] = NCI Yeast Anticancer Drug Screen. Data for the mec2-1 strain (AID 157); details: S. cerevisiae mec2-1 strain, hits give high values
# Method in brief: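 Growth inhibition is read against vehicle-treated controls after compound exposure of the mec2-1 yeast strain, which is defective in DNA damage repair or cell cycle control.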
# [3] = NCI Yeast Anticancer Drug Screen. Data for the sgs1 mgt1 strain (AID 161);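 further: 0% = growth of cultures given vehicle only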; details: S. cerevisiae sgs1 mgt1 strain, hits give high values
# Method in brief: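 Compounds are added to genetically altered yeast, and growth is compared with cultures given vehicle alone to give percent inhibition.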
# [4] = NCI Yeast Anticancer Drug Screen. Data for the cln2 rad14 strain (AID 165);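 further: 0% = growth equal to vehicle treated cultures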; details: S. cerevisiae cln2 rad14 strain, hits give high values
# Method in brief: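 Growth inhibition, relative to vehicle-treated controls, is the read-out. The test organism is a yeast strain with defined genetic alterations, cln2 rad14.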
# [5] = NCI Yeast Anticancer Drug Screen. Data for the bub3 strain (AID 167); details: S. cerevisiae bub3 mutant strain, hits give high values
# Method in brief: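 Mutant yeast screening strain plus compound; vehicle-treated cultures serve as the 0% inhibition reference.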
# [6] = NCI Yeast Anticancer Drug Screen. Data for the mlh1 rad18 strain (AID 175); details: S. cerevisiae mlh1 rad18 strain growth inhibition, hits give high values
# Method in brief: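 Cells of a genetically altered yeast strain, deficient in DNA damage repair, were treated with compound. Their growth was then compared with that of vehicle-treated cultures to give inhibition.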
# [7] = at 5.0 µM (retest, dose inferred, filed as 0.5)
# [8] = at 50.0 µM (retest, dose inferred, filed as 5.0)
Structure (SMILES),"growth inhibition [1, 7] [%]","growth inhibition [1, 8] [%]",growth inhibition ([1]; at 50.0 µM),"growth inhibition [2, 7] [%]","growth inhibition [2, 8]",growth inhibition ([2]; at 50.0 µM),"growth inhibition [3, 7] [%]","growth inhibition [3, 8]",growth inhibition ([3]; at 50.0 µM),"growth inhibition [4, 7] [%]","growth inhibition [4, 8]",growth inhibition ([4]; at 50.0 µM),"growth inhibition [5, 7] [%]","growth inhibition [5, 8]",growth inhibition ([5]; at 50.0 µM),"growth inhibition [6, 7] [%]","growth inhibition [6, 8]",growth inhibition ([6]; at 50.0 µM)
O=C([O-])C[n+]1c(/C=C/c2ccccc2)ccc2ccccc21,-2,69,37.1%,-3,87% (active),5.35%,-6,92% (active),28.9%,-3,85% (active),13.9%,2,84% (active),6.8%,0,94% (active),32.3%
O=C1CCCCC1=C(I)I,18,18,56.2%,18,18%,66.5%,13,13%,68.8%,-4,-4%,39.8%,2,2%,74.4% (active),12,12%,72.2% (active)
CC(=O)Nc1ccc(N=C2c3ccccc3-c3ccc(NC(C)=O)cc32)cc1,2,64,98.4% (active),0,52%,77.3% (active),-2,57%,98.5% (active),3,28%,43.4%,-1,53%,87.8% (active),-5,59%,98.2% (active)
C/C=C1/C=CC2c3[nH]c4ccccc4c3CCN2C1 (centres undefined),-152,-150,5.35%,-51,-57%,-0.8%,-62,-67%,2.95%,-62,-72%,38%,-73,-81%,-13.4%,-137,-107%,13%
CN(C(=O)C(Cl)Cl)c1ccc(-c2csc(-c3ccccc3)n2)cc1,5,12,12.9%,10,-1%,33.9%,6,20%,-7.4%,-2,-3%,95.8% (active),2,22%,97% (active),4,7%,22.4%
O=C1NC(=S)S/C1=C\c1cc(Cl)ccc1O,4,-7,2.85%,-4,-6%,15.7%,-1,4%,60.5%,-7,-18%,-22.4%,-7,-14%,-4.2%,-5,-6%,3.05%
CCOC(=O)C(=N\Nc1cccc(C)c1C)/C(C)=N\NC(N)=S,3,35,70.2% (active),9,56%,38.2%,32,76% (active),75.8% (active),-6,14%,64.1%,3,34%,59.7%,30,81% (active),81.1% (active)
COc1ccc2ccc3c(c2c1)CCC(C(=O)O)C3CC(=O)O (centres undefined),-9,9,41.9%,-17,0%,97.5% (active),-11,12%,43.6%,0,27%,93.8% (active),-11,26%,77.2% (active),-30,35%,84% (active)
